Laboratory results reported in PubChem BioAssay (NCI).
Compounds without any hit were thinned out: in the full panel of roughly 83,000, 20% have a hit.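 Activity criterion: percent growth below 10, measured after cells in 96-well plates were exposed to a single compound concentration for 48 hours.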 Values without a mark were called inactive. The source made the active and inactive calls.

System: HL-60(TB) leukemia
Assay: NCI-60 one-dose screen, 48 h (100 = growth as untreated, 0 = no growth, -100 = all killed)
Conditions: 10 µM unless noted

Row | Compound | growth
1 | COc1ccc(-n2nc3c(c2-c2ccc(OC)c(OC)c2)-c2oncc2CC3)cc1 | 88.4%
2 | c1cnc2n[nH]c(Nc3ncnc4c3sc3ncccc34)c2c1 | 96.8%
3 | Fc1cc(Nc2ccc3c(OCCCN4CCOCC4)cccc3n2)ccc1Cl | 39.1%
4 | O=S(=O)(Nc1cccc2cc(OS(=O)(=O)c3ccccc3)ccc12)c1ccccc1 | 41.4%
5 | CCCCCCCCCCCCCCCCCCOc1ccccc1CCCOP(=O)(O)OCC[N+](C)(C)C | 21.9%
6 | COc1ccc(S(=O)(=O)N2CC3(COC3)C2)cc1NC(=O)c1[nH]c(C)c2c1CCCCC2=O | -11% (active)
7 | CCc1ccc(OCc2ccccc2C(=O)Nc2ccc3nc(C)cc(N)c3c2)cc1 | -75.9% (active)
8 | CC[n+]1c(/C=C/c2ccc(N3CCCC3)cc2)cccc1/C=C/c1ccc(N2CCCC2)cc1 | -20.8% (active)
9 | CC(=O)n1cc(/C=C2\N=C(c3ccc(Cl)cc3)N(c3ccc(S(=O)(=O)Nc4nccs4)cc3)C2=O)c2ccccc21 | 73.3%
10 | CC(=O)Cc1nsc(NC(=O)c2cc(-c3cc(Cl)ccc3Cl)oc2C)n1 | 94.3%
11 | CC(=O)N1CCN(CCNC(=O)n2cc(-c3ccncc3)c(-c3cc(O)cc(Cl)c3)n2)CC1 | 59.9%
12 | O=C(NCc1ccc(Cn2c(=O)sn(-c3ccccc3)c2=O)cc1)OCc1ccc2cccc(O)c2n1 | -56.8% (active)
13 | COc1cc(C(=O)Nc2ccc(N(C)C)cc2)cc(OC)c1OC | 95.8%
14 | CN(C)CCCn1c2c(c3ccc(-c4ccn[nH]4)cc3c1=O)C(=O)c1ccccc1-2 | -7.99% (active)
15 | Clc1cc(Cl)c(Cl)nn1 | 69.7%
16 | Cc1c(NC(=O)OC[C@@H]2COCCN2)cn2ncnc(Nc3ccc4c(cnn4Cc4cccc(F)c4)c3)c12 | -25.6% (active)
17 | Cc1cc(C)c2c(N)c3cccc(C)c3nc2n1 | -19.1% (active)
18 | N#C/C(=C\c1ccc(Br)cc1)n1nnc2ccccc21 | 2.58% (active)
19 | Nc1ccc(S(=O)(=O)c2ccc(NO)cc2)cc1 | 107%
20 | O=C(CCl)NCCNc1nccc(Nc2ccc(S(=O)(=O)Nc3ccccn3)cc2)n1 | 10.2%

Row | Compound | growth
21 | Nc1nc(C(=O)N/N=C/c2ccc(N3CCOCC3)cc2)nn1-c1ccc(S(N)(=O)=O)cc1 | 101%
22 | Cn1ncc2c(=O)nc3c(-c4ccccc4)n[nH]n3c21 | 107%
23 | COc1ccccc1Nc1cc(O)c2c(=O)cc(-c3ccccc3)oc2c1 | -6.07% (active)
24 | Nc1nc(Nc2ccccc2SSc2ccccc2Nc2nc(N)nc(C(Cl)(Cl)Cl)n2)nc(C(Cl)(Cl)Cl)n1 | 11.5%
25 | CC(Sc1nc2sc3c(c2c(=O)n1-c1ccc(Cl)cc1)CCCC3)C(=O)Nc1nc(-c2ccc(Br)cc2)cs1 (stereo not given) | 98.6%
26 | O=C(C=P(c1ccccc1)(c1ccccc1)c1ccccc1)CCl | -39.8% (active)
27 | Cn1cc(-c2nonc2-c2cn(C)c3ccc(F)cc23)c2cc(F)ccc21 | 17.3%
28 | NC(=O)c1c(NC(=O)COC(=O)Cc2ccccc2F)sc2c1CCC2 | 135%
29 | CC[C@H](Nc1ncnc2nc[nH]c12)c1nc2cccc(NCc3ccc(C(=O)NO)nc3)c2c(=O)n1-c1ccccc1 | 17.8%
30 | N#Cc1cccc(OCc2nc(N)nc(N)c2-c2ccc(Cl)c(Cl)c2)c1 | 29.8%
31 | COc1cc(-c2nc3ccc(C)cc3[nH]2)ccc1OCc1nnc(-c2ccc(CC(C)C)cc2)o1 | 110%
32 | O=C1/C(=C/c2ccccc2)CCC/C1=C\c1ccccc1 | 97.8%
33 | c1ccc(-c2ccc(-c3ccccc3)[nH]2)cc1 | 91.2%
34 | Nc1cccc(S(=O)(=O)c2cccc(N)c2)c1 | -10.6% (active)
35 | Cc1nn2c(/C=C3/C(=O)Nc4cc(Cl)ccc43)c(-c3ccccc3)nc2s1 | 32.2%
36 | CCCCN(CCCC)C(=O)CC | 97.3%
37 | C=CCNC(=S)N/C=C(/C(=O)c1ccccc1)c1ccccc1 | 101%
38 | N[C@@H]1CCN(C(=O)c2cc3cc(Cl)c(F)c(F)c3[nH]2)C1 | 97.7%
39 | CCCCCC(=C/c1ccccc1)/C=N/N=C(N)N | -30.2% (active)
40 | CCc1ccc(-c2ccc(-n3nc(C)c4c(N)nc(Cc5ccccc5)nc43)cc2)cc1 | 65%
